Bioassay records from PubChem.
PI5P4K alpha inh – qHTS for Inhibitors of phosphatidylinositol 5-phosphate 4-kinase (PI5P4K); Phosphatidylinositol 5-phosphate 4-kinase type-2 alpha (Homo sapiens), P48426; PI5P4Kalpha enzyme, ADP-Glo luminescence, 60 min; stronger effect = lower value; max response, %; 330,000 compounds, 1.2% hits; AID 652105, 2013; active = max response of -50% or lower; inconclusive = between -30% and -50%; inactive = -30% or higher; note: value at the top dose of about 77 µM
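Enzyme plus substrate dispensed, test compounds pinned in, then ATP (5 microM final) added. After 60 min at RT, ADP-Glo reagent 1 for 45 min and reagent 2 for 30 min preceded luminescence imaging.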
WRN helicase inh – qHTS for Inhibitors of WRN Helicase | WRN helicase unwinding, fluorescent forked duplex, kinetic | Potency, µM (series often up to 114 µM), for inactives: at the top dose activity change, negative = inhibition, hits mostly inhibitors | 360,000 compounds, 0.46% hits | AID 651768, 2012; note: potency is the fitted concentration of half-maximal effect; nearly all actives have a fitted effect of over 55% in size
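Kinetic red-fluorescence monitoring (525/598 nm) tracks WRN helicase activity after 100 nM fluorophore-quencher forked duplex and 2 mM ATP are added to 20 nM enzyme pretreated 15 min at room temperature with compound.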
BLM helicase inh – qHTS Assay for Inhibitors of Bloom's syndrome helicase (BLM). recombinant BLM DNA unwinding, fluorescence dequenching. Potency, µM (highest dose often 56.1 µM), without a hit: at the highest dose activity change, negative = inhibition, most hits filed as inhibitors. 350,000 compounds, 0.2% hits;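 note: potency is the fitted concentration of half-maximal effect; plate controls were vehicle for no effect and no enzyme for full effect; nearly all actives have a fitted effect of over 35% in size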
FEN1 inhibitor – qHTS Assay for the Inhibitors of Human Flap endonuclease 1 (FEN1); Recombinant FEN1 flap cleavage, fluorescence, 15 min; Potency, µM (series often up to 114 µM), without a hit: top-dose activity change, negative = inhibition, usual class: inhibitors; 390,000 compounds, 0.35% hits; AID 588795, 2011; note: potency is the fitted concentration of half-maximal effect; nearly all actives have a fitted effect of over 65% in size
Target sequence (P39748 whole entry, looked up): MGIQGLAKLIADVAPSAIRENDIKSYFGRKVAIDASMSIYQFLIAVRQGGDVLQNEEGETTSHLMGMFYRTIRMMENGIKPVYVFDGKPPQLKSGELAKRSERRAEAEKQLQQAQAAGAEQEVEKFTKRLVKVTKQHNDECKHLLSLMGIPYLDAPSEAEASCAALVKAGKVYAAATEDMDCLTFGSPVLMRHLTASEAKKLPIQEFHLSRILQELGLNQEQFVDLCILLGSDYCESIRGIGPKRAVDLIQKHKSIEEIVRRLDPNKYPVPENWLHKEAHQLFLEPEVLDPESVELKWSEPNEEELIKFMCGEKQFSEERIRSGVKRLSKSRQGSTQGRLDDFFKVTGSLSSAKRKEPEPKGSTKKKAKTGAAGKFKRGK
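Quantitative HTS format: each compound was titrated, incubated with 10 nM nuclease for 15 min at room temperature, then challenged with flap substrate at 50 nM final. Signal change over 15 min gave concentration–effect curves.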
APE1 inh – qHTS Assay for Inhibitors of the Human Apurinic/apyrimidinic Endonuclease 1 (APE1). DNA repair nuclease/redox regulator APEX1 (Homo sapiens), P27695. recombinant APE1, TAMRA/BHQ-2 abasic DNA cleavage fluorescence. Potency, µM (highest dose often 65.8 µM), without a hit: at the top dose activity change, negative = inhibition, most hits filed as inhibitors. 350,000 compounds, 0.35% hits. AID 2517, 2012;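 note: potency is the fitted concentration of half-maximal effect; plate controls were vehicle for no effect and reference inhibitor for full effect; nearly all actives have a fitted effect of over 55% in size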
Target sequence (P27695 whole entry, looked up): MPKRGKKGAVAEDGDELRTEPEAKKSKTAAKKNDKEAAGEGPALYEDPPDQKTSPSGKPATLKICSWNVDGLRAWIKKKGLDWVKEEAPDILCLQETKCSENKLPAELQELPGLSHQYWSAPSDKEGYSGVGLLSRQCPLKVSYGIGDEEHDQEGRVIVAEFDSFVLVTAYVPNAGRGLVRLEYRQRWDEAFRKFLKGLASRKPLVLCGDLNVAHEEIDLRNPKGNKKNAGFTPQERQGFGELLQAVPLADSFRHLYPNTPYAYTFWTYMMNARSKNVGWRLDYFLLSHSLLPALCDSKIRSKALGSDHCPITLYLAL
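0.75 nM APE1 + cpd, 15 min RT; start w/ 50 nM TAMRA/BHQ-2 THF-abasic dsDNA; kinetic fluor 525/598 nm ×3 reads @60 s; Δ(read3−read1); normalized to DMSO and NSC13755 control wells.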
RECQ1 helicase – qHTS Assay for Inhibitors of RecQ-Like Dna Helicase 1 (RECQ1). ATP-dependent DNA helicase Q1 (Homo sapiens), P46063. RECQ1 DNA unwinding, red fluorescence kinetic read. Potency, µM (highest dose often 57.3 µM), without a hit: at the top dose activity, negative = inhibition, most hits filed as inhibitors. 240,000 compounds, 0.54% hits;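 note: potency is the fitted concentration of half-maximal effect; plate controls were vehicle for no effect and no enzyme for full effect; nearly all actives have a fitted effect of over 30% in size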
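50 nM RECQ1T1 preincubated 15 min with compound in Tris pH 8.0 buffer with MgCl2, DTT, Tween-20 and 2.5 ug/ml poly(dI-dC); started with 200 nM TAMRA/BHQ-2 forked duplex and 2 mM ATP. Unwinding read as fluorescence (525/598 nm), two reads 2 h apart.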
Starred values were filed as active, the others as inactive; i = inactive; ? = inconclusive; . = no result shown; ! = not active in a repeat; [ ] = another dose, or the depositor's remark. A selection: hits, their analogues and other compounds. The true share with any hit is near 1.5%. Unless noted, calls come from the whole dose curve; as a rule, active = well fitted curve in the direction sought with a large enough effect; inconclusive = small, poorly fitted or top-dose-only effect, or another doubt; inactive = no such curve, though single readings can be large; an effect the other way counts as inactive or inconclusive. Unless noted, % is set by controls: 0 for no effect and ±100 for the full control effect.

SMILES	PI5P4K alpha inh	WRN helicase inh	BLM helicase inh	FEN1 inhibitor	APE1 inh	RECQ1 helicase
CCCCCCC(=O)N(O)C1CC(=O)N(c2ccc(F)cc2)C1=O (configuration not stated)	-25	28µM*	-2%	-5%	-5%	-4%
CCCNC(=O)Cn1sc2nc(C)cc(C)c2c1=O	-83*	-15%[11.6 µM]	-2%	50µM*	1%	0%
COc1ccc(CCNC(=O)c2cc(Nc3cc(C)cc(C)c3)nc3ccccc23)cc1OC	.	.	-6%	?	.	.
Cc1ccc(S(=O)(=O)NN2C(=O)/C(=C/c3ccc(C(=O)O)cc3)SC2=S)cc1	-57*	-35%	-2%	50µM*	1%	.
O=C(N/N=C/C=C\c1ccco1)c1cccs1	-27	-5%[11.6 µM]	18µM*	-18%	9%	-12%
CCOC(=O)C1=C(COC(=O)c2sccc2C)NC(=O)NC1C (configuration not stated)	1	10%	.	14%	-16%	.
Cc1cc(-c2ccc(N=Nc3cc(S(=O)(=O)O)c4ccccc4c3N)c(C)c2)ccc1N=Nc1cc(S(=O)(=O)O)c2ccccc2c1N	.	.	.	.	25µM*	13µM*
CC(C)(C)C1CCc2c(C(=O)NNC(=O)/C=C/C(=O)O)csc2C1 (configuration not stated)	-69*	-8%	-5%	0%	1%	-9%
Nc1ccc(-c2nc3nc(N)nc(N)c3nc2-c2ccc(N)cc2)cc1	-51*	-26%	?	-35%	-1%	-11%
N[C@@H](C(=O)O)c1ccc(O)c(C(=O)O)c1	.	.	4%	50µM*	?	10%
O=C1Nc2cc(C(=O)NCCCN3CCOCC3)ccc2S/C1=C/c1ccccc1F	-3	6%	5%	-13%	24%	.
CCOC(=O)c1ccccc1NS(=O)(=O)c1c(-c2ccc(C)cc2)csc1C(=O)OC	.	.	-6%	6%	.	.
CC(NC1CCCCC1)C(=O)NN=C(c1ccccc1)c1ccccc1 (configuration not stated)	6	-3%	-3%	-6%	-4%	28µM*
O=C1N=c2ccc([N+](=O)[O-])cc2=C1c1sc(=O)[nH]c1O	-54*	?	-7%	?	0%	.
Cc1cc(Cl)ccc1N=c1ssnc1Cl	-53*	50µM*	0%	1%	13%	i
O=C(O)c1cc2cccc(S(=O)(=O)N3CCCCC3)c2cc1O	-64*	-4%	-2%	1%	21%	.
CC(=O)Oc1ccc2c(c1)O/C(=C\c1ccncc1)C2=O	-53*	-11%	0%	-1%	10%	?
CCOc1ccc(NC(=O)c2cccc3c(=O)c4c([nH]c23)CCCC4)cc1	.	.	0%	2%	.	.
O=C(NCCCc1nc2ccccc2n1CCOc1ccccc1)C1CCCCC1	.	.	.	-2%	.	.
CC1C2(C)OC(=N)C(C#N)(C(C)O2)C1(C#N)C#N (configuration not stated)	-3	79µM*	-8%	-2%	-2%	-24%
NC(=S)N/N=C/c1cccc(O)c1O	1	-10%	1%	11%	?	-10%
Cc1ccc(N(CC(=O)NCc2ccco2)S(=O)(=O)c2ccccc2)cc1	.	-3%	-5%	-17%	-2%	-10%
COc1cc([N+](=O)[O-])cc(/C=N/NC(=O)c2cc(-c3ccccc3)nc3ccccc23)c1O	-57*	-1%	-5%	-1%	-9%	1%
Cc1cc(C)c(NC(=O)c2nc3ccccc3nc2N2CCCCC2)c(C)c1	.	.	1%	-2%	.	.
COc1ccc(NC(=O)CN(C)CC(=O)Nc2cccc(F)c2)cc1S(=O)(=O)N1CCCCC1	-4	50µM*	.	11%	.	.
SMILES	PI5P4K alpha inh	WRN helicase inh	BLM helicase inh	FEN1 inhibitor	APE1 inh	RECQ1 helicase
CC(C)(C)C1=CC(=O)C(=O)C(C(C)(C)C)=C1	?	-14%	-6%	71µM*	-6%	i
C[N+]1(CC(=O)c2ccc(O)c(O)c2)CCOCC1	.	.	.	-18%	.	.
COC(=O)c1ccc2c(c1)C(C)(C)C(/C=C/c1ccc(O)cc1)=[N+]2C	.	50µM*	-1%	45µM*	?	13µM*
O=C(O)c1ccc(CSc2nnc(-c3cccc([S+](=O)([O-])N4CCCC4)c3)n2-c2ccccc2)cc1	.	.	.	.	5%	.
CCCCCCCCCCCC[n+]1ccc2ccccc2c1	.	.	2%	.	.	.
N#C/C(=C/c1ccc(N2CCOCC2)o1)c1nc2ccccc2[nH]1	-21	56µM*	?	?	-7%	?
COc1ccc(NC(=O)c2oc3ccccc3c2NC(=O)c2cc(=O)c3ccccc3o2)cc1	.	.	-6%	25%	.	.
O=C(COc1ccccc1/C=C\c1nc(O)c([N+](=O)[O-])c(=O)[nH]1)Nc1ccccc1	-55*	?	-3%	-22%	1%	13%
COC(=O)c1ccc(Oc2cc(C)nc(NCc3ccccc3)n2)cc1	1	-6%	-2%	-7%	-2%	-2%
Cc1nn(-c2ccc(F)cc2)c(-n2cccc2)c1C(=O)N1CCN(c2ccccc2F)CC1	.	.	-5%	-10%	.	.
COc1cc(/C=C(\C#N)c2nc3ccc(C)cc3[nH]2)c([N+](=O)[O-])cc1OC	-25	8%[57.1 µM]	-11%	-8%	-13%	i
O=C(O)/C=C/C(=O)Nc1ccc2c(c1)C(=O)c1ccccc1C2=O	-65*	-16%[11.6 µM]	-7%	?	?	-6%
COc1cc(OC)c(OC)cc1/C=C/c1cc[n+](C)c2ccccc12	.	.	.	40µM*	.	.
CSC1=NSC2=NC(=O)/C(=C/c3coc4ccc(O)cc4c3=O)C(=N)N12	-74*	45µM*	-18%	45µM*	?	-10%
COc1ccc2c(c1)c1c(c(=O)n(-c3cccc(Cl)c3)c(=O)n1CC(=O)N1CCCC1)n2C	.	.	-2%	1%	.	.
CCC(Sc1nc(-c2ccccc2)[nH]c1S(=O)(=O)c1ccc(C)cc1)C(=O)O (configuration not stated)	.	.	-1%	15%	.	.
COc1cccc(/C=C2\SC(=S)N(NS(=O)(=O)c3ccccc3)C2=O)c1OC	-60*	-13%	-4%	-3%	34%	.
Cc1ccc(-c2csc3nc4c5ccccc5c(NCCCN(C)C)nn4c(=O)c23)cc1	-1	30%[57.1 µM]	112%	20µM*	5%	0%
COc1ccc2nc(SCC(=O)Nc3ccc(S(=O)(=O)N4CCCC4)cc3)c(C#N)cc2c1	.	-3%	-3%	2%	1%	-1%
